Laboratory results reported in PMC4336329 (PLoS ONE, 2015).
Among all 310,000 compounds or so, about 14,000 (4.5%) showed an effect of 50% or more. Effects have a minus sign here. The full list was thinned out, with strong results kept by preference.

Each molecule was assayed against human ether-à-go-go-related gene (hERG) potassium channel (human, UniProt Q12809) (assay: primary screen, population patch clamp on CHO cells stably expressing hERG; higher = less effect of the substance).
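Also: peak tail current of the secondary pulse compared with the same well before compound.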

Sequence of human ether-à-go-go-related gene (hERG) potassium channel (Q12809 whole entry, looked up): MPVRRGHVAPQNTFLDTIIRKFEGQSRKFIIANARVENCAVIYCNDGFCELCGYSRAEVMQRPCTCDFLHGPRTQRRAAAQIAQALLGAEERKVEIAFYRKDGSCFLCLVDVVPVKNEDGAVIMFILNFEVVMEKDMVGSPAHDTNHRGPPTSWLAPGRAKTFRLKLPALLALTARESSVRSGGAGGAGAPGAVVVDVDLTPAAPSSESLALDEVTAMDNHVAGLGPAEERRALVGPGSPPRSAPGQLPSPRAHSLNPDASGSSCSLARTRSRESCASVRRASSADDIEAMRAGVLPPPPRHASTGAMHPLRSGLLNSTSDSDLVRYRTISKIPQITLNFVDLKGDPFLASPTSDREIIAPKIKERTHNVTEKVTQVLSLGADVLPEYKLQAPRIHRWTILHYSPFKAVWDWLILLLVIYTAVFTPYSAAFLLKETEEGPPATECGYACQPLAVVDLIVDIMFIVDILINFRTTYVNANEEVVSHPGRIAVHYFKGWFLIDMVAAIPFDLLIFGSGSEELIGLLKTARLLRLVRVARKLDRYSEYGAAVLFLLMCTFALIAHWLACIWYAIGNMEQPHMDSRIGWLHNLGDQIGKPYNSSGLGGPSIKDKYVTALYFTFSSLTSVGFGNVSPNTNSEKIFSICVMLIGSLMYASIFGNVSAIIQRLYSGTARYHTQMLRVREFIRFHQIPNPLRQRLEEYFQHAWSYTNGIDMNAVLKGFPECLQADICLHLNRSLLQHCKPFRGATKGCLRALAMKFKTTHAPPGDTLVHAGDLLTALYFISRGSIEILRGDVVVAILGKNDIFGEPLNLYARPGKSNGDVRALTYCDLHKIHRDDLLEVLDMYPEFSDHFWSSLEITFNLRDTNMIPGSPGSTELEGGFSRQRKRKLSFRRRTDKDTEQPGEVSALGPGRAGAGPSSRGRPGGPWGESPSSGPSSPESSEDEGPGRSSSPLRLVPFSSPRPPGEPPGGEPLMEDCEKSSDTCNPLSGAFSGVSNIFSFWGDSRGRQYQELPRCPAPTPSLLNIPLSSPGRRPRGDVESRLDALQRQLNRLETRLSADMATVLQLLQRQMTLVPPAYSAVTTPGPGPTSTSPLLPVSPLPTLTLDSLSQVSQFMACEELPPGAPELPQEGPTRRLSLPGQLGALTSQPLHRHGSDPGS

SMILES | hERG current change (%, negative = inhibition) at 10uM [%]
CCOC(=O)C1CCN(S(=O)(=O)Cc2ccccc2)CC1 | -8.61
Cc1cc(NC(=O)COc2cccc(Oc3ccccc3)c2)no1 | 13.5
Cc1ccc(NC(=O)C(Cc2ccccc2)NC(=O)c2ccco2)cc1 (centres unmarked) | -3.13
COc1ccc(CNC(=O)C(c2ccncc2)N(C(=O)Cc2cccs2)c2ccc(C)cc2)cc1 (centres unmarked) | -15.7
CCn1c2ccccc2c2cc(NC(=O)CSc3nnc(-c4ccc(OC)cc4)n3N)ccc21 | -10.9
Cc1cccc(C2c3[nH]c4ccccc4c3CCN2C(=O)Cc2n[nH]c(C)n2)n1 (centres unmarked) | 5.57
COc1ccc(CC(C)N2CCN(c3ccccc3OC)CC2)cc1OC (centres unmarked) | -62.1
CCOC(=O)C(CCSC)NC(=O)CN.Cl (centres unmarked) | -6.89
CC(C)CC(NC(N)=O)C(=O)Nc1ccc(Oc2ccccc2)cc1 (centres unmarked) | 10.1
CCc1cc(C(=O)OC)c(NC(=O)CN2CCN(C(=O)c3ccco3)CC2)s1 | -51.6
CCCSc1nnc(-c2cccc(S(=O)(=O)N(C)C)c2)n1-c1cc(OC)ccc1OC | -68.2
COc1ccccc1NC(=O)c1ccc(-n2ccnc2)c([N+](=O)[O-])c1 | 15.1
CCOC(=O)c1c(C)n(C)c2ccc(O)c(CN3CCN(C)CC3)c12 | -3.46
O=c1cc(N2CCN(Cc3ccccc3)CC2)[nH]c(=O)n1-c1ccc(Br)cc1 | -10.7
O=C(c1ccc(Cl)cc1)N1N=C(c2ccccn2)CC1(O)C(F)(F)F (centres unmarked) | -13.6
OCC1(Cc2ccccc2Cl)CCN(C/C=C/c2ccccc2)CC1 | -68.4
O=[N+]([O-])c1cccc(Cl)c1NCCNS(=O)(=O)c1ccccc1 | -15.2
Cc1ccc(C(=O)N2CCCC(Nc3ccc(C)c(C)c3)C2)c(=O)[nH]1 (centres unmarked) | -50.3
Cc1cc(OCCCN2CCN(Cc3ccccc3)CC2)ccc1[N+](=O)[O-].O=C(O)C(=O)O | -71.5
O=C(C1CCN(S(=O)(=O)c2ccc(-n3cnnn3)cc2)CC1)N1CCN(c2ccccc2)CC1 | -35.7
COc1ccc(S(=O)(=O)NCc2ccccc2)cc1Br | 6.25
Cc1ccc(CN2C(=O)[C@@H]3Cc4c([nH]c5ccccc45)C(C)(C)N3C2=O)cc1 | 7.62
O=C(Cn1c(=O)[nH]c2ccccc2c1=O)N1CCN(c2cccc(Cl)c2)CC1 | 15.7
CC1(C)Cc2c(sc(NC(=O)COc3ccc(Cl)cc3)c2C(N)=O)C(C)(C)N1 | 0.951
O=C(Nc1ccnn1C1CCN(CC2CC=CCC2)CC1)c1ccccc1Cl (centres unmarked) | -70.7
CN(C)CCN1C(=O)c2oc3ccc(F)cc3c(=O)c2C1c1ccncc1 (centres unmarked) | -2
